Source: PubChem (several laboratories)
Hits are enriched below; roughly 6.6% of the tested compounds scored in any of these assays.
Autofluor counter: counter-screen for toxin protease inhibitors: compound fluorescence; fluorescence intensity (no concentration beside the values); AID 624483; compound autofluorescence counterscreen, microsphere flow cytometry; hits give high values; 3.1% of 360,000 active; in the data active = fluorescence intensity above about 16000; inconclusive = no clear call, values can overlap the other calls
BoNT A protease: inhibitors of Botulinum neurotoxin A light chain protease; multiplex microsphere protease substrate cleavage, flow cytometry; 0.17% of 360,000 active; inhibition, % at 10 µM; AID 588499
GDH-TPI counter-1: inhibits GDH-TPI coupling enzymes, artifact for Mtb FBA screen; GDH-TPI coupled enzyme counterscreen, NADH absorbance; inhibition, % at 4.8 µM; 1.2% of 360,000 active; in the data active = inhibition above about 30%
Mtb FBA inh: Mtb fructose-bisphosphate aldolase inhibition; P9WQA3; purified M. tuberculosis FBA, fluorescence read-out; inhibition, % at 1 µM; 2.3% of 360,000 active; AID 588726; in the data active = inhibition above about 27%
Target sequence (P9WQA3 whole entry, looked up): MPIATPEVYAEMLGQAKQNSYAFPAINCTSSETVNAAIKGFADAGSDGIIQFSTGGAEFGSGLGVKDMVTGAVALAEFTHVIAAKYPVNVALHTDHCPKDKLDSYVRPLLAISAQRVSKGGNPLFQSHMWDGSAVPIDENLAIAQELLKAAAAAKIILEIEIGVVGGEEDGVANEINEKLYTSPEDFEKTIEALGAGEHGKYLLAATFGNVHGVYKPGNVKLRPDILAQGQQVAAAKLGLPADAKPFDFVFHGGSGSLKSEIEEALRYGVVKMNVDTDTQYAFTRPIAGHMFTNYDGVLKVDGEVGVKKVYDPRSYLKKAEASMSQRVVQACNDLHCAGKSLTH
Anthrax LF inh2: inhibitors of Bacillus anthracis lethal factor protease; multiplex microsphere protease cleavage assay, LF; inhibition, % at 10 µM; 0.12% of 360,000 active; AID 588501
BoNT F protease: inhibitors of Botulinum neurotoxin F light chain protease; 0.22% of 360,000 active; Multiplex microsphere protease cleavage assay, flow cytometry; AID 588497; inhibition, % at 10 µM; in the data active = inhibition above about 35%, passing the limit was not always enough; inconclusive = no clear call, values can overlap the other calls
Mtb FBA confirm: Mtb FBA inhibition, confirmed; purified M. tuberculosis FBA, fluorescence read-out; inhibition, % at 1 µM; 78% of 5,600 active; AID 651616; shares compounds with Mtb FBA inh; in the data active = inhibition above about 27%
GDH-TPI counter-2: inhibits GDH-TPI coupling enzymes, flagging Mtb FBA hits; shares compounds with Mtb FBA inh; GDH-TPI coupled enzyme counterscreen, fluorescence; inhibition, % at 1 µM; 81% of 5,600 active; AID 652141; in the data active = inhibition above about 10%
GDH-TPI dose: inhibits GDH-TPI coupling enzymes in dose response; shares compounds with Mtb FBA inh; AID 652145; IC50, µM; GDH-TPI coupled enzyme assay, fluorescence, artifact counterscreen; 79% of 170 active; call rule not given here
Of the large screens only hits and unclear results are named; the others gave an inactive call (follow-up assays come after a bar, where shown). Rule as the data show it, unless noted: active = inhibition above about 30%; inconclusive = no clear call, values can overlap the other calls; inactive = below that.

O=C(c1cc2c(=O)n3ccccc3nc2s1)N1CCN(Cc2ccc3c(c2)OCO3)CC1	Mtb FBA inh 96 | Mtb FBA confirm inactive | GDH-TPI counter-2 inactive | GDH-TPI dose 2.3
CCN1CCCC1Cn1cnc2c([nH]c3ccc(C)cc32)c1=O (centres undefined)	Mtb FBA inh 37 | Mtb FBA confirm 60 | GDH-TPI counter-2 37
N#CCCN(C(=O)COC(=O)/C=C/c1cccs1)c1ccccc1	none
CC1(C)Cc2c(cnn2-c2ccccc2)-c2c1c1ccccc1n2CC(O)CBr (centres undefined)	Mtb FBA inh 31 | Mtb FBA confirm 163 | GDH-TPI counter-2 107
COC(=O)C1=CN(CC2CCCO2)C=C(C(=O)OC)C1c1ccsc1 (centres undefined)	Autofluor counter 22638, Mtb FBA inh 83 | Mtb FBA confirm inactive | GDH-TPI counter-2 inactive
C=CCOc1ccccc1C1C2=C(CC(C)(C)CC2=O)Nc2c1c(=O)n(C)c(=O)n2C (centres undefined)	none
COc1ccc2c(C)c(C(=O)N3CC[C@@H](N4CCC(O)CC4)[C@H](O)C3)oc2c1	Mtb FBA inh 45 | Mtb FBA confirm 105 | GDH-TPI counter-2 81
Cc1ccc(C(O)c2ncc(-c3ccc4ccccc4c3)[nH]2)cc1 (centres undefined)	none
COc1ccc(C(=O)/C=C/c2ccc(O)cc2)c(O)c1CC=C(C)C	none
CCN(CC)c1cc(C)c2cc(NC(=O)CNC(C)=O)ccc2n1	Mtb FBA inh 49 | Mtb FBA confirm 101 | GDH-TPI counter-2 110
Nc1c(C(=O)CSc2nccn2-c2cccc(F)c2)c(=O)[nH]c(=O)n1C1CC1	none
COc1ccccc1CNc1nc(-c2ccccc2CO)c2sccc2n1	Mtb FBA inh 50.6 | Mtb FBA confirm 130.4 | GDH-TPI counter-2 90.4
Cc1ccc(-n2nc(C)c3c2NC2=C(C(=O)CC(C)(C)C2)C3c2ccccc2OCC(=O)O)cc1 (centres undefined)	Mtb FBA inh 37 | Mtb FBA confirm 194 | GDH-TPI counter-2 129
Cn1c2ccc(F)cc2c2ncn(Cc3ccco3)c(=O)c21	Autofluor counter 23973, Mtb FBA inh 31.7 | Mtb FBA confirm 97.6 | GDH-TPI counter-2 91.3
C[C@H](CO)N1C[C@H](C)[C@@H](CN(C)S(C)(=O)=O)Oc2ccc(NC(=O)c3ccncc3)cc2C1=O	none
CN(C)/C=N/c1nc2nccc(-c3cccc(Cl)c3)n2n1	Mtb FBA inh 34 | Mtb FBA confirm inactive | GDH-TPI counter-2 inactive | GDH-TPI dose 2.2
N#Cc1c(-c2ccc3c(c2)OCO3)csc1N	none
CCCN1CCC(C(=O)NC(c2ccc(Cl)cc2)c2ccsc2)CC1 (centres undefined)	none
S=C(NCCN1CCOCC1)Nc1ccccc1Cl	none
COc1cccc(-c2c(C(=O)N/N=C(\C)c3ccc(Cl)s3)nnn2-c2nonc2N)c1	none
C/C(CC(=O)NC1CCCC1)=N\NC(=O)Cc1csc(N)n1	none
O=C(Nc1ccccn1)C1CCN(S(=O)(=O)c2cccs2)CC1	none
CN(CC(=O)NCc1ccccc1Cl)CC(=O)Nc1ccccc1Br	none
CCc1cc(=O)oc2c(C)c(OCC(=O)NCCCN3CCOCC3)ccc12	none
O=C(Nc1cccc(-c2cn3ccccc3n2)c1)C1CC1	Mtb FBA inh 36 | Mtb FBA confirm 112 | GDH-TPI counter-2 88
COc1ccc(C)cc1S(=O)(=O)Nc1cccc(-c2cn3cccnc3n2)c1	Mtb FBA inh 89.3 | Mtb FBA confirm inactive | GDH-TPI counter-2 inactive
Cc1cc(=O)oc2cc(NC(=O)c3cccc(S(C)(=O)=O)c3)ccc12	Mtb FBA inh 34 | Mtb FBA confirm 79 | GDH-TPI counter-2 62
Cc1ccc(NC(=O)c2ccc(NCc3ccco3)c([N+](=O)[O-])c2)cc1Cl	none
COC(=O)c1oc2ccc(OC)cc2c1N	Mtb FBA inh 28.6 | Mtb FBA confirm active | GDH-TPI counter-2 165.8
COc1ccccc1N1CCN(Cc2ccco2)CC1	none
COc1ccc(-c2cc3nc(-c4ccccc4)cc(N4CCN(C(=O)c5ccoc5)CC4)n3n2)cc1	Mtb FBA inh 56 | Mtb FBA confirm 48 | GDH-TPI counter-2 36
C[C@@H]1CN([C@H](C)CO)C(=O)c2cc(Br)cnc2O[C@@H]1CN(C)Cc1ccc(-c2ccccc2)cc1	none
COc1ccc(C(=O)NNC(=O)CSc2nnc(COc3ccccc3OC)n2C)cc1	none
O=c1ccn([C@@H]2O[C@H](CNCC3=Cc4cc(O)ccc4OC3)[C@@H](O)[C@H]2O)c(=O)[nH]1	none
Cc1cc(=O)oc2cc(NC(=O)C(C)Oc3ccc(F)cc3)ccc12 (centres undefined)	Mtb FBA inh 33 | Mtb FBA confirm 177 | GDH-TPI counter-2 144
COc1ccccc1-c1nnc(SCC(=O)c2c(N)n(C3CC3)c(=O)[nH]c2=O)o1	none
COc1cccc(CNC(=O)C2(C)Oc3ccccc3NC2=O)c1 (centres undefined)	none
Cc1ccc(S(=O)(=O)N2CCOCC2)cc1NC(=O)COC(=O)c1cnc(Cl)c(Cl)c1	Autofluor counter inconclusive
CC(C)C(=O)NC(=S)/C=C1/N(C)c2ccccc2C1(C)C	none
CCC(C)NC(=O)c1cc2c(=O)[nH]c3ccc(C)cc3c2s1 (centres undefined)	Mtb FBA inh 70 | Mtb FBA confirm 89 | GDH-TPI counter-2 65
O=S(=O)(Nc1cccc(-c2cn3c(n2)SCC3)c1)c1ccccc1F	none
Nc1c(C(=O)NCCN2CCOCC2)c2nc3ccccc3nc2n1CCc1ccccc1	Mtb FBA inh 94.1 | Mtb FBA confirm 45.9 | GDH-TPI counter-2 34.2
NC(=O)C1CN(C(=O)c2nn(Cc3ccccc3)c(=O)c3ccccc23)c2ccccc2O1 (centres undefined)	none
COc1ccccc1C1CC(c2ccc(NS(C)(=O)=O)cc2)=NN1C(=O)c1ccccc1 (centres undefined)	none
COc1ccccc1-c1nnc(-c2ccc(C)cc2)o1	BoNT F protease inconclusive
CCOC(=O)c1nc2cc3n(c(C)c-2c1C)C(C)C(C)=C3C (centres undefined)	Mtb FBA inh 36.9 | Mtb FBA confirm 63.5 | GDH-TPI counter-2 50.0
Cc1cc2nc(-c3ccc(SCc4ccc(C(=O)O)cc4)nc3)[nH]c2cc1C	Mtb FBA inh 58 | Mtb FBA confirm inactive | GDH-TPI counter-2 inactive
Fc1ccc2nc(Nc3nc4c(F)cccc4s3)sc2c1	Mtb FBA inh 35 | Mtb FBA confirm inactive | GDH-TPI counter-2 inactive
Cc1cc2[nH]c(=O)cc(-c3ccccc3)n2n1	Mtb FBA inh 34.0 | Mtb FBA confirm 153.3 | GDH-TPI counter-2 119.8
CCOC(=O)c1sc2nc(C)nc(NCCc3ccc(S(N)(=O)=O)cc3)c2c1C	Mtb FBA inh 35.5 | Mtb FBA confirm 95.6 | GDH-TPI counter-2 77.9
COc1ccc2oc(C(=O)OCC(=O)NC3CC3)c(C)c2c1	Mtb FBA inh 44.0 | Mtb FBA confirm active | GDH-TPI counter-2 active
